The list is not random: actives were taken first. Their share in the collection is about 0.9%.
CDC25B CDK2 inh = human CDC25B-CDK2/CyclinA binding inhibition; P30305+P24941; HTRF CDC25B-CDK2/CyclinA binding, anti-His/anti-Flag; stronger effect = higher value; z-score (concentration not given with the values); 0.72% of 94,000 active; in the data active means z-score above about 3.2
HIV TAR-Tat = HIV-1 TAR-Tat binding disruption; AID 1259389; HIV-1 TAR RNA, Tat peptide displacement FRET; stronger effect = higher value; 0.6% of 100,000 active; z-score (test concentration not listed); active means z-score of 3 or more in at least 2 runs
* marks the source's active call; other numbers are inactive results; · = not tested or not shown.

SMILES	CDC25B CDK2 inh	HIV TAR-Tat
Cc1cc(F)ccc1S(=O)(=O)N(C(=O)c1ccncc1)c1ccc2oc(=O)sc2c1	-1.6	0.19
Cn1nc(C(=O)NCCc2ccsc2)c2c1-c1ccccc1OC2	-1.6	1.1
Cc1cc(O)c2c(c1)C(=O)c1cc(O)cc(O)c1C2=O	-1.2	1.9
O=C(Nc1ccc2snnc2c1)NC1CCCCC1	-2	-0.4
COc1cc(OC)c(Nc2cc(C)nc3nnnn23)cc1Cl	-1.6	0.22
CCOc1ccc(-c2n[nH]c3c2cnc2cc4c(cc23)OCCO4)cc1	15*	17*
Brc1ccc(CNc2n[nH]c(-c3ccco3)n2)cc1	-2.7	1.8
COC(=O)CSC1=NS(=O)(=O)c2cc(F)ccc2N1	·	0.47
O[C@H]1C=C2CCN3Cc4cc5c(cc4C(C23)[C@@H]1O)OCO5 (stereo not given in full)	·	20*
N#CC1=C2SCN(c3ccc(Br)cc3)CN2C(=O)CC1c1cccc(F)c1 (stereo not given)	6.6*	-3
Cc1c(O)cc2c(c1C)O[C@@](C)(CCC[C@H](C)CCC[C@H](C)CCCC(C)C)CC2	·	0.31
CCOC(=O)c1c(N)n(CCc2ccccc2)c2nc3ccccc3nc12	0.32	0.65
O=S(=O)(c1ccc(OC2CCCC2)cc1)N1CCc2cc3ccccc3nc21	-1.6	-0.19
Cc1nc(SCc2ccc(C(F)(F)F)cc2)c2c(=O)n(C)c(=O)n(C)c2n1	-0.43	·
CC1=NN(c2nc(-c3ccc(Br)cc3)cs2)C(=O)/C1=C\c1ccc2c(c1)OCO2	21*	·
CN1CCN(c2cc(NCCN3CCCC3)c3c4c(onc24)-c2ccccc2C3=O)CC1	-2.2	-3.5
CCN1C(=O)C(O)(CC(=O)c2ccc(F)cc2)c2ccccc21 (stereo not given)	-0.32	-0.4
Cc1cc(NNC(=O)c2ccc([N+](=O)[O-])o2)c2ccccc2n1	0.39	·
CS(=O)(=O)c1ccc(-c2cccc(NS(=O)(=O)c3ccc(Cl)cc3)c2)nn1	·	1.2
CSc1ccc(NC(=O)NCCCN2CCc3ccccc3C2)cc1	0.37	-0.99
Cc1cc2c3c([nH]c2cc1S(=O)(=O)Nc1ccc(Cl)cc1)CCCC3=O	·	2.7
Cc1ccc(C2CC(=O)N3CN(C)CSC3=C2C#N)cc1 (stereo not given)	0.82	0.37
CCOC(=O)c1ccc2c(c1)[C@@H]1C=CC[C@@H]1[C@H](c1ccc(C(=O)O)cc1)N2	1.6	8*
CC1CCC(NC(=O)C2(C)Cn3c(cc4occc43)C(=O)N2C2CCCCC2)CC1 (stereo not given)	·	5.4*
CCOc1ccc(C2C3=C(Nc4nc(N)[nH]c(=O)c42)c2ccccc2C3=O)cc1 (stereo not given)	14*	2.4
SMILES	CDC25B CDK2 inh	HIV TAR-Tat
Cc1cc(O)c2c(c1)Cc1cccc(O)c1C2=O	·	7.7*
C/C(=N\O)c1csc(-c2ccccc2)n1	-0.11	·
O=c1c(NCc2ccc(F)cc2)nccn1-c1ccc2c(c1)OCO2	·	0.05
CC(=O)Oc1cccc(C2OC(c3ccccc3C)=NN2C(C)=O)c1OC(C)=O (stereo not given)	·	1.7
CCc1nc(Oc2ccccc2)c2oc3ccccc3c2n1	·	2.1
Cc1nc2ccc(-c3nc4ccc(N)cc4[nH]3)cc2[nH]1	5*	·
CCc1cccc2c1N[C@@H](c1ccc(C(=O)O)cc1)[C@H]1CC=C[C@@H]21	-0.09	·
O=C1C=CC2=C3c4cc(O)c(O)cc4CC3(O)COC2=C1O (stereo not given)	·	20*
COC(=O)c1cccc2c1NC(c1ccc(Br)cc1)C1CC=CC21 (stereo not given)	-0.12	-6
O=C(COC(=O)c1ccc2nc3c4ccccc4c4ccccc4c3nc2c1)c1ccccc1	-2	·
Cc1cc(NC(=O)CSc2ncnc3c2oc2ccccc23)no1	-5.8	·
CC1=NS(=O)(=O)c2cc(S(=O)(=O)CC(=O)Nc3ccc(F)cc3)ccc2N1	·	0.89
Cc1ccc(-c2nc3ccc(N)cc3[nH]2)cc1	-2	-7.6
CN1CCN(C(=O)C2CCN(C(=O)c3cc4sccc4n3C)CC2)CC1	-1.3	-1.9
N#CC1=C2SCN(c3ccc(F)cc3)CN2C(=O)CC1c1cccs1 (stereo not given)	6*	0.54
O=C(CC1(O)C(=O)N(Cc2ccccc2)c2ccccc21)c1ccc2c(c1)OCCO2 (stereo not given)	-0.45	·
Cn1c(SCC(=O)Nc2ccc3c(c2)OCO3)nc2c(c1=O)SCC2	-2.6	1.5
CCN1C(=O)Cc2cc(NS(=O)(=O)c3ccc(F)cc3)ccc21	·	2
O=c1cc(CSc2ccc(Cl)cc2)[nH]c2[nH]n(-c3ccccc3)c(=O)c12	-0.02	4.6*
Cn1c(C(=O)Nc2ccc(S(N)(=O)=O)cc2)cc2c(=O)n3ccccc3nc21	·	27*
COc1ccc2ccccc2c1C1CC(=O)N2CN(Cc3ccco3)CSC2=C1C#N (stereo not given)	5.8*	0.91
O=c1cc(O)c2sc3nc(-c4ccncc4)ccc3c2[nH]1	2.5	15*
CCC(=O)n1/c(=N/C(=N)N)nc(C)c2ccc(C)cc21	9*	·
COc1ccc(C2OC(c3cc(C4CC4)nc4ccccc34)=NN2C(C)=O)c(OC)c1 (stereo not given)	·	9.2*
Cc1cccc(C2=C([N+](=O)[O-])Sc3ccccc3N2)c1	-1.1	-1.5
SMILES	CDC25B CDK2 inh	HIV TAR-Tat
Cc1ccc(Nc2ncnc3onc(-c4ccc(F)cc4)c23)c(C)c1	·	-1.7
C1=C(c2ccc3c(c2)c2c4n3CCNC4CCC2)CCC1 (stereo not given)	14*	·
CC(C)CCC1=NN(C(=O)C(C)C)C(O)(C(F)(F)F)C1 (stereo not given)	-0.28	·
O=C(Oc1cc(O)cc2c1C[C@@H](OC(=O)c1cc(O)c(O)c(O)c1)[C@@H](c1cc(O)c(O)c(O)c1)O2)c1cc(O)c(O)c(O)c1	·	31*
Cc1cc(C)cc(N2C(=O)c3cc4occc4n3CC2(C)C(=O)NC2CCC(C)CC2)c1 (stereo not given)	·	12*
Cc1cc(=O)cc(C)n1-c1ccc(C(=O)O)cc1	0.84	-1.7
O=C(C1=Cc2sc3c(c2CS1)CCCC3)N1CCN(c2ccccn2)CC1	·	3.7
O=C(CCc1nnc2ccc(N3CCCC3)nn12)Nc1ccc2c(c1)OCCO2	·	2
Cc1ccc(-c2nc(SCc3cc(=O)c4cccc(Cl)c4[nH]3)n[nH]2)cc1	·	0.33
N#CC1=C2SCN(c3ccc(Cl)cc3)CN2C(=O)CC1c1ccccc1 (stereo not given)	7.3*	-1.7
Cc1cn2c(=O)c(S(=O)(=O)N3CCc4ccccc4C3)c(C)nc2s1	·	0.66
CCC(C)NC(=O)Cn1nc(C)n2c(cc3cc(F)ccc32)c1=O (stereo not given)	2.3	-0.59
CCOc1ccc(OCC)c(NS(=O)(=O)c2ccc3c(c2)oc(=O)n3C)c1	-1.6	·
COc1ccccc1C1CC(=O)N2CN(Cc3ccccc3)CSC2=C1C#N (stereo not given)	5.3*	0.76
CN(C)c1ccc(C(O)C(=O)c2cccs2)cc1 (stereo not given)	0.08	0.09
CC(Sc1nc2c(c(=O)[nH]1)CCCC2)C(=O)Nc1ccc(F)cc1 (stereo not given)	-1.1	0.31
O=C(Nc1ccc(Cl)cc1)c1nnc(SCC(=O)N2CCC(N3CCCCC3)CC2)s1	·	-1.5
c1ccc2c(c1)NC(c1ccc3c(c1)OCO3)O2 (stereo not given)	-2.7	·
Fc1ccc(CNc2nc3ccccc3c3nc(-c4ccncc4)nn23)cc1	-1.1	3.3
O=C1c2cccc3c(N4CCOCC4)ccc(c23)C(=O)N1c1cc(Cl)ccc1O	9.7*	-4.8
CCC(=O)Nc1nc2c(s1)CC(C(C)(C)C)CC2 (stereo not given)	1.5	0.69
Cc1ccc2[nH]c(=O)c(CN(C(C)C)S(=O)(=O)c3ccccc3)cc2c1	-2.8	19*
Cn1c(=O)c2c(nc(N3CCCCC3)n2CCN)n(C)c1=O	-1.3	·
CN1CCN(c2cc(Nc3ccc(N(C)C)cc3)c3c4c(onc24)-c2ccccc2C3=O)CC1	-0.4	-1.2

Bioassay records deposited in PubChem by Center for Chemical Genomics, University of Michigan.
